High-throughput results deposited in PubChem BioAssay by National Center for Advancing Translational Sciences (NCATS).
A selection: hits, their analogues and other compounds. The true share with any hit is near 3.8%.
HT1080NT lethal = kills 2HG-producing HT-1080-NT fibrosarcoma cells; HT-1080-NT fibrosarcoma viability, CellTiter-Glo ATP luminescence, 48 h; AID 686970; actives 1.6% (n = 360,000); Potency, µM (titrated, usually from 46.1 µM), usual class: cytotoxic;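 further: NT is the 2HG producing partner of a matched IDH1 knockdown line; nearly all actives have a fitted effect of over 55% in size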
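750 cells/well, RPMI + 5% FBS; 2 h settle, compound pin-transfer, 48 h at 37 degrees C. CellTiter-Glo 10 min RT, luminescence. Normalized to DMSO and media-only wells.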
TGFb inhibitor = blocks TGF-b signaling; HepG2 CAGA-GFP TGF-b/SMAD3 reporter, GFP fluorescence, 18 h; TGF-beta stimulated, 500 pg/mL final; Potency, µM (titrated, usually from 46.1 µM), usual class: inhibitors; actives 1.2% (n = 410,000); AID 588855; further: nearly all actives have a fitted effect of over 65% in size
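HEPG2 CAGA-GFP reporter cells (1000/well, DMEM with 1% FBS) received compounds, then recombinant TGF-beta at 500 pg/mL final for 18 hours at 37 degrees C. Per-cell GFP summed per well was normalised to unstimulated and stimulated DMSO controls before curve fitting.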
ATXN2 expr inh = reduces ATXN2 reporter expression in HEK-293 cells. actives 0.72% (n = 360,000). AID 1745845. Potency, µM (series often up to 57 µM), usual class: inhibitors. HEK-293 ATXN2-luciferase reporter, luminescence, 24 h; further: nearly all actives have a fitted effect of over 55% in size
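ATXN2-luciferase reporter cells (luciferase flanked by upstream and downstream ATXN2 gene portions) were treated 24 h at 37 °C with compounds at up to 57 uM. SteadyGlo luminescence gave expression; GF-AFC fluorescence gave viability.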
HT1080 IDH1KD tx = toxicity to HT-1080 IDH1 knockdown cells (counter line); HT-1080 IDH1 knockdown viability, ATP luminescence, 48 h; Potency, µM (series often up to 46.1 µM), usual class: cytotoxic; actives 2% (n = 360,000)
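Assay cells: HT-1080 with IDH1 knockdown, 750 per well, RPMI/5% FBS. Exposure: 48 h at 37 °C following 2 h pre-incubation. Read: CellTiter-Glo luminescence; fitted concentration-response, curve class assigned.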
ATXN viability = viability counter-screen for ATXN expression inhibitors. S2 cells (HEK-293 line with an ATXN2-luciferase reporter) viability, CellTiter-Fluor protease fluorescence, 24 h. Potency, µM (titrated, usually from 56.7 µM), hits mostly cytotoxic. actives 0.49% (n = 400,000). AID 651635; further: nearly all actives have a fitted effect of over 40% in size
HepG2 viability = HepG2 cytotoxicity, counter-screen for TGF-b inhibitors. HepG2 CAGA-GFP viability, ATP luminescence, 18 h. Potency, µM (series often up to 46.1 µM), hits mostly cytotoxic. actives 0.76% (n = 410,000). AID 588856
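CellTiter-Glo luminescence gave cytotoxicity after 18 hours at 37 degrees C. The cells were HepG2 CAGA-GFP in 1% FBS DMEM, stimulated with 500 pg/mL TGF-beta after compound addition. %Activity was normalised to no-cell wells (complete cell-killing) and DMSO (no toxicity), and curves were fitted and classified.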
Numbers stand for hits; – = inactive; ? = inconclusive; · = no result given; [ ] = remark or other dose. The call rests on the fitted dose curve; in most records, active means well fitted curve in the direction sought with a large enough effect; inconclusive means small, poorly fitted or top-dose-only effect, or another doubt; inactive means no such curve, though single readings can be large; an effect the other way counts as inactive or inconclusive.

SMILES	HT1080NT lethal	TGFb inhibitor	ATXN2 expr inh	HT1080 IDH1KD tx	ATXN viability	HepG2 viability
CCn1cc2nc(SCC(=O)Nc3ccc(C)cc3)n(Cc3ccc(C)cc3)c(=O)c2n1	·	–	–	·	?	–
CC1CCCN(CCOCCOc2ccc(Cl)cc2Br)C1 (stereo not drawn)	22µM	?	?	11µM	?	–
O=C(CCl)N1c2ccccc2Sc2ccc3ccccc3c21	18µM	14µM	·	?	?	11µM
NS(=O)(=O)c1cccc(NS(=O)(=O)c2ccc(/C=C/C(=O)O)cc2)c1	–	–	–	–	–	13µM
O=C(Nc1ccc(Cl)c(Cl)c1)Nc1nccs1	?	?	·	?	?	11µM
O=C1C(=C(I)I)c2ccccc2-c2ccccc21	?	6.3µM	?	5.2µM	·	11µM
CCOc1ccccc1CNc1ncnc2c1nc1n2CCCC1	·	–	·	·	·	–
COc1ccc(C(=O)c2ccc(Cl)cc2)cc1	?	?	–	–	?	–
Cc1ccc(C(=O)CCC(=O)Nc2ccc(Cl)c(S(=O)(=O)Nc3cccc(Cl)c3)c2)cc1	–	–	–	–	–	–
CCOc1ccc(C(=O)NCCn2cc(SCC(=O)Nc3ccccc3)c3ccccc32)cc1	·	10µM	?	·	?	–
COc1ccc(Br)cc1/C=C/C(=O)c1ccc(NC(C)=O)cc1	?	?	22µM	?	?	16µM
COc1ccc(N2CC(C(=O)Nc3ccccc3N3CCCC3)CC2=O)c(OC)c1 (stereo not drawn)	?	?	–	23µM	–	–
CSc1nc2ccccc2cc1/C=C(\C#N)c1ccccc1	?	–	–	18µM	–	–
O=S(=O)(c1ccc(-c2cc(C(F)(F)F)on2)s1)N1CCN(c2ccc(F)cc2)CC1	·	–	·	·	·	–
C=CC[n+]1ccc(/C=C2\C=Cc3cc(C)ccc3N2CC)c2ccccc21	5.8µM	2.8µM	?	4.1µM	9.5µM	–
Cc1cc(Cl)c(OCCCNC2CCCC2)c(Br)c1	?	?	–	21µM	–	–
Cc1cnc(SCc2ccccn2)nc1C1CCCN(Cc2ccsc2)C1 (stereo not drawn)	·	·	·	·	–	·
COc1ccc(C2=NOC(C(=O)NCc3cccs3)C2)cc1OC (stereo not drawn)	?	–	–	6.5µM	?	–
COCC(=O)Nc1ccc(Br)c(C)c1	–	–	–	–	–	–
COc1ccc(/C=C/C(=O)NCC(=O)N/N=C/c2cc(Br)ccc2OCc2ccccc2)cc1	?	–	–	–[9.24 µM]	16µM	–
Cc1cc(C)c(Cn2cnc3nc4c(cc3c2=O)CCCC4)c(C)c1	·	–	–	·	–	–
O=c1c(-c2ccccc2)c1-c1ccccc1	·	·	8.9µM	·	8.9µM	·
CC(=O)Nc1cc(N=Cc2ccc(O)cc2O)c(Cl)cc1Cl	?	?	–	18µM	?	–
O=C(CCl)Nc1c(C(=O)Nc2ccc3c(c2)OCCO3)oc2ccccc12	?	?	–	?	?	16µM
CC[n+]1c(/C=C2\Sc3ccccc3N2C)ccc2cccc(C)c21	13µM	–	?	10.3µM	?	–
SMILES	HT1080NT lethal	TGFb inhibitor	ATXN2 expr inh	HT1080 IDH1KD tx	ATXN viability	HepG2 viability
Nc1ccc(C(=O)N/N=C/c2sc(N3CCOCC3)nc2-c2ccccc2)cc1	–	–	–	–	–	–
O=C(NCCCc1ccccc1)c1cccc(Br)c1	–	–	·	–	–	–
COc1cccc(Cn2c(Cn3c(-c4cnccn4)nc4ccccc43)nc3ccccc32)c1	–	·	–	–	–	·
O=C(NCCSc1ccccc1)c1ccc(Br)cc1	–	–	–	–	–	–
CCc1cc(=O)n2c([nH]c3ccccc32)c1C#N	–	–	–	–	–	–
CCC(C)NCCCOc1cc(Cl)ccc1Cl (stereo not drawn)	–	–	–	–	–	–
Cc1c(C(=O)N2CCN(Cc3ccc4c(c3)OCO4)CC2)sc2ncnc(N3CCN(c4ccccc4)CC3)c12	–	?	·	?	–	–
Cc1ccc(Cn2c(C(CO)Nc3nc(-c4ccc(F)cc4)cs3)nc3ccccc32)cc1 (stereo not drawn)	?	–	?	?	·	–
O=C(NCc1ccccc1Cl)NCc1ccccc1Cl	–	–	·	–	–	–
COc1cc(/C=N/NC(=O)c2ccc(COc3cc(C)ccc3C(C)C)cc2)cc(OC)c1O	21µM	–	?	21µM	–	–
C=CCn1c(=N)n(CC(=O)c2cccc([N+](=O)[O-])c2)c2ccccc21	–	–	–	–	?	–
